For 5 compounds, fractional viability results are on record in the supplement of paper PMC5919970.

The structures appear in SMILES notation. In all, about 2,000 compounds were measured (“fractional viability relative to vehicle”: median about 0.91, lowest 2% from about 0.045 on). Only a selection was taken, and the lowest values are over-represented in it overall.

In this test the test system is TYKNU. Kind of test: fractional viability relative to vehicle; TYKNU is a high-grade serous ovarian cancer line; higher = less growth inhibition. The conditions noted are these: 72 h. The method in brief: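 TYKNU control cells or lentiCRISPRv2 knockout derivatives were plated at 500 cells per well in duplicate into drug-stamped 384-well plates holding a ~2100-compound library at 2 or 10 μM. Culture was in RPMI 1640 with 10% FBS at 37 °C in 5% CO2, with 72 h of drug treatment. Viability was measured by Cell Titer Glo luminescence, and the averaged duplicate treatment wells were normalised to duplicate control wells at the same plate position.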

[1] abbreviates: 2uM, genotype: DNM1L knockout (sgDNM1L #1).
Where [2] appears, read: 2uM, genotype: sgCTRLA1 (non-targeting control).
Setting [3] is: 10uM, genotype: DNM1L knockout (sgDNM1L #1).
Setting [4] is: 10uM, genotype: sgCTRLA1 (non-targeting control).

Consider `O=C([C@@H](Cc1cccc(C(F)(F)F)c1)NS(=O)(=O)c1cc(F)c2c(c1)CCNC2)N1CCCC1`, for which the fractional viability by setting is: under setting [1], 0.927; under setting [2], 1.04; under setting [3], 0.863; under setting [4], 0.888.

As to `CC(C)CCNC(=O)[C@H](CC(C)C)NC(=O)[C@H]1O[C@@H]1C(=O)O` [Loxistatin Acid (E-64C)], the fractional viability reads like this: under setting [1], 0.865; under setting [2], 0.938; under setting [3], 0.959; under setting [4], 0.802.

For the compound `CCCCC(=O)N(Cc1ccc(-c2ccccc2-c2nnn[nH]2)cc1)[C@H](C(=O)O)C(C)C.CCOC(=O)[C@H](C)C[C@@H](Cc1ccc(-c2ccccc2)cc1)NC(=O)CCC(=O)O`, the fractional viability is 0.864 under setting [1], 0.941 under setting [2], 0.769 under setting [3] and 0.732 under setting [4].

With `CN1CCN(S(=O)(=O)c2ccc(-c3cnc(N)c(C(=O)Nc4cccnc4)n3)cc2)CC1`, the fractional viability under setting [1] turned out to be 0.731, the fractional viability under setting [2] came out at 1.08, the fractional viability under setting [3] stood at 0.346 and the fractional viability under setting [4] was determined as 0.474.

Consider `O=C(O)C(Cc1ccccc1[N+](=O)[O-])=NNc1nc(-c2ccc(Cl)c(Cl)c2)cs1` (mixture of isomers), for which the fractional viability is, setting by setting: under setting [1], 0.727; under setting [2], 0.775; under setting [3], 0.717; under setting [4], 0.573.
